Test results from PubChem BioAssay AID624297 (National Center for Advancing Translational Sciences (NCATS), 2012).
In all, about 340,000 compounds went through this assay and about 6,200 (1.8%) were called active. Roughly 10% stayed inconclusive and do not appear here. Calls follow the shape of the dose curve; as a rule, active = well fitted activation curve with a large enough effect; inconclusive = small, poorly fitted or top-dose-only effect; inactive = no such curve, though single readings can be large or run the other way. Shown is part of a subset that was picked to be rich in actives.

assay: A quantitative high throughput screen for small molecules that induce DNA re-replication in SW480 colon adenocarcinoma cells.; also: nearly all actives have a fitted effect of over 55% in size; as to re-replication activation: % of control where 0% means no effect; details: Hoechst DNA content imaging, 48 h; series mostly up to 46.1 µM; re-replication activation: at the top concentration
Description: H Molecular Libraries Probe Production Network [MLPCN] NIH Chemical Genomics Center [NCGC] MLPCN Grant: Fast Track K99 CA136555 Assay Provider: Melvin DePamphilis, NICHD, NIH Assay Overview Eukaryotic cells normally restrict genome duplication to once per cell division. When this process is aberrant, DNA re-replication occurs when cells reinitiate DNA replication before the first round of replication is complete. DNA re-replication induces the DNA damage response, arrests cell proliferation, and triggers apoptosis. The cell cycle components cyclin A, Cdt-1, Cdc6 and geminin are critical regulators of this process and their misregulation results in DNA re-replication in normal and cancer cells. To identify compounds that induce re-replication in normal cells, an image-based assay was used to measure DNA content of nuclei, as detected by the fluorescent DNA binding dye, Hoechst. Cell nuclei were imaged by a fluorescence scanning plate imager and compounds that induce DNA re-replication were identified by the increase of nuclei with elevated fluorescence intensity
For screening, 250 cells in 5 uL/well were dispensed into black clear 1536-well plates (Aurora) using a solenoid-based dispenser. Following transfer of 23 nL compound or DMSO vehicle by a pin tool, the plates were incubated 48 hr at 37 C and 5% CO2. After addition of 1 uL/well Hoescht stain, the plates were incubated 40 min at 37 C, 5% CO2 and total intensity of fluorescent objects (nuclei) were enumerated by an Acumen Explorer Ex3 (TTP LabTech) fluorescence scanning plate imager (405 nm excitation, 500-530 nm emission). Keywords: NIH Roadmap, MLPCN, MLI, MLSMR, qHTS, NCGC, DNA replication, cancer
Potency is read from the fitted curve at half-maximal effect.

SMILES	re-replication activation	Potency
CC1CNCCN1c1ccc(Cl)cc1 (stereo not given)	-3.4% (inactive)	
CC[N+]1(CCOC(=O)C(O)(c2ccccc2)c2ccccc2)CCCCC1	16.5% (inactive)	
Cc1cc(C)c2c(c1)NP(=S)(c1ccccc1)N2 (stereo not given)	1.64% (inactive)	
COc1ccc(C2CC(c3cccs3)=NN2c2nc(C)c(C(C)=O)s2)cc1OC (stereo not given)		14.6 µM (active)
CCOc1ccc(S(=O)(=O)NCc2ccc3c(c2)OCO3)cc1C	-55% (inactive)	
CC1CC=CCC12C(=O)NC(=S)NC2=O (stereo not given)	-3.08% (inactive)	
c1ccc2sc(SNC3CCCCC3)nc2c1	-0.432% (inactive)	
C=CCN1CCC23c4c5ccc(O)c4O[C@H]2C(=O)CC[C@@]3(O)C1C5 (stereo not given in full)	-6.77% (inactive)	
Cc1cc2ccccn2c1C(C[N+](=O)[O-])c1c(F)cccc1Cl (stereo not given)		7.31 µM (active)
O=c1c2ccccc2nc(-c2ccco2)n1-c1ccc(Br)cn1	-5.63% (inactive)	
Cc1cc(=O)oc2c(C)c(OCC(=O)N3CCN(Cc4ccc5c(c4)OCO5)CC3)ccc12	3.09% (inactive)	
O=C1NC(=O)C(CCOc2ccccc2)(CCc2ccccc2)C(=O)N1	-9.88% (inactive)	
CN1CCCC(=C(c2cccs2)c2cccs2)C1	1.53% (inactive)	
CC1([N+](=O)[O-])COP(=O)(Nc2ccc(F)cc2)OC1 (stereo not given)	-4.51% (inactive)	
O=c1c2ccccc2nc(-c2ccccc2)n1-c1ccccn1	-3.63% (inactive)	
CC1=CC(=Cc2sc3ccccc3[n+]2C)C=C(C)O1		5.8 µM (active)
CC1CCCN1CCC(C(N)=O)(c1ccccc1)c1ccccc1 (stereo not given)	-1.97% (inactive)	
CC=C(C)C(=O)OC1CCN2CC=C(COC(=O)C(O)(C(C)OC)C(C)(C)O)C12 (stereo not given)	-1.17% (inactive)	
Cc1cccc([C@H](C)c2cnc[nH]2)c1C	0.823% (inactive)	
COc1ccc2c(c1)NP(=S)(c1ccccc1)N2 (stereo not given)	3.98% (inactive)	
O=C1NC(=O)C(Cc2ccccc2)C(=O)N1	-6.86% (inactive)	
Nc1ccc(Cc2ccc(N)c(Cl)c2)cc1Cl	9.5% (inactive)	
COc1ccc2c3c1O[C@H]1C[C@@H](O)C=C[C@@]31CCN(C)C2		inactive
CCN1C(=O)NC(=O)C2(CCCC2)C1=O	-2.27% (inactive)	
CCOC(=O)C1(c2ccccc2)CCN(CC(O)c2ccc(NC(C)=O)cc2)CC1 (stereo not given)	-3.4% (inactive)	

SMILES	re-replication activation	Potency
Cc1cc(-c2ccc(N)c(C)c2)ccc1N	-2.53% (inactive)	
CCC(=O)OC(Cc1ccccc1)(c1ccccc1)C(C)CN(C)C (stereo not given)	-0.571% (inactive)	
O=c1c2ccccc2nc(/C=C/c2ccco2)n1-c1ccccc1O		20.6 µM (active)
O=C(CSc1ccccc1)Nc1ccc(C(=O)Nc2cccc(O)c2)cc1	-29.6% (inactive)	
CNC(C)[C@@H](O)c1ccccc1 (stereo not given in full)	-0.112% (inactive)	
CC(=O)OC1C2(CC3N4C(=O)C5(CO)SSC4(CC31O)C(=O)N5C)OC(C)C(C)(C)C2=O (stereo not given)		0.461 µM (active)
Cc1ncsc1CCCl	-7.55% (inactive)	
C[C@]12CCC3C(CC[C@H]4[C@H](O)[C@H](O)CC[C@]34C)C1CCC2=O (stereo not given in full)	-11.6% (inactive)	
CCC1(c2ccccc2)C(=O)NC(=O)N(C)C1=O (stereo not given)	-2.55% (inactive)	
O=C(N/N=C/c1ccc([N+](=O)[O-])o1)c1cc([N+](=O)[O-])cc([N+](=O)[O-])c1O	-4.03% (inactive)	
CCNC[C@H](O)c1cccc(O)c1	-5.95% [at 20.6 µM] (inactive)	
CCC1(C)CC(CCNCc2ccc(N(C)C)cc2)(c2ccc(F)cc2)CCO1 (stereo not given)		18.4 µM (active)
C=C(C)C1(CCCC)C(=O)NC(=S)NC1=O	0.006% (inactive)	
CC(CC(C#N)(c1ccccc1)c1ccccc1)N1CCCCC1 (stereo not given)	-1.38% (inactive)	
Fc1ccc(N2CCN(Cc3ccc4c(c3)OCO4)CC2)cc1	-17% (inactive)	
CC(C)(C)CC(=O)Nc1nnc(SCC(=O)NCc2cccs2)s1	-40.7% (inactive)	
O=C(Cc1ccccc1[N+](=O)[O-])N1CCN(Cc2ccc3c(c2)OCO3)CC1		16.4 µM (active)
C[C@]12CCCCC1=CC(=O)C1C2CC[C@@]2(C)C1C[C@@H](F)[C@@H]2O (stereo not given in full)	-6.07% (inactive)	
COc1cc(-n2c(=S)[nH]c3ccc(C)cc3c2=O)c(Cl)cc1Cl		18.4 µM (active)
O=C(NCc1cccs1)c1ccc(Br)o1	3.87% (inactive)	
CCC1(CC(C)c2ccccc2)C(=O)NC(=O)NC1=O (stereo not given)	9.81% (inactive)	
CC[C@H]1CN2CCc3cc(OC)c(OC)cc3[C@@H]2C[C@@H]1C[C@H]1NCCc2cc(OC)c(OC)cc21		0.291 µM (active)
CCOC(=O)CC(SP1(=S)OCC2(CCCCO2)C(C2CCCCO2)O1)C(=O)OCC (stereo not given)	-18.9% (inactive)	
CCC(C)n1c(O)c(/C=N/Nc2nc3c(c(=O)n(C)c(=O)n3C)n2C)c(=O)[nH]c1=S (stereo not given)		23.1 µM (active)
CCOP(=O)(OCC)C(Nc1cccc(C)c1)c1ccc(F)cc1 (stereo not given)	-39.1% (inactive)	
